Results as given in PubChem BioAssay (Tox21).
Results filed as inconclusive are left out. Active and inactive are the calls of the source. Unless noted, calls follow the shape of the dose curve; as a rule, active = well fitted cell-killing curve with a large enough effect in the repeat runs; inconclusive = weak or mixed curves, or effect the other way; inactive = no such curve, though single readings can be large or run the other way.

Test: qHTS assay to identify small molecule agonists of the vitamin D receptor (VDR) signaling pathway - cell viability counter screen (AID 743224); also: nearly all actives have a fitted effect of over 50% in size
Settings: VDR-bla HEK293T viability, CellTiter-Glo luminescence, 16 h; series mostly up to 62.6 µM; activity change, negative = cytotoxicity: at the top concentration
Outline: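 VDR-bla cells were preincubated 4 h at 37C/5% CO2, then exposed to compounds for 16 h. After the 2 h room-temperature bla FRET read, CellTiter-Glo was added to the same wells and luminescence read after 30 min.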
% is scaled to controls: 0 for no effect and ±100 for the full control effect.

Structure (SMILES) | activity change, negative = cytotoxicity
COc1ccc(/C=C/S(=O)(=O)NC(=O)c2ccc(C)cc2Cl)cc1 | 15.9% (inactive)
O=C(Cl)c1cc(Cl)cc(Cl)c1 | 10.3% [at 81.1 µM] (inactive)
Cc1ccccc1CCO | 5.59% (inactive)
Cc1c(N=C=O)cccc1N=C=O | 1.79% [at 81.1 µM] (inactive)
CC(C)Cc1nccs1 | -0.764% [at 81.1 µM] (inactive)
O=C1CCCN1CCO | -1.46% (inactive)
CC/C=C\CCO | 3.22% (inactive)
S=c1[nH][nH]c(=S)s1 | 0.827% (inactive)
CC(C)CCCCCOC(=O)CS | 2.36% (inactive)
CC(=O)CC/C=C(\C)CC/C=C(\C)CC/C=C(\C)CCC=C(C)C | 5.62% (inactive)
CC/C=C/CCO | 2.29% [at 81.1 µM] (inactive)
CCCCCCC/C=C/C=O | -9.99% (inactive)
CCOCCn1c(N2CCCN(C)CC2)nc2ccccc21 | -0.969% (inactive)
O=C(N[C@@H](Cc1ccccc1)[C@@H](O)C(=O)N1C[C@@H](O)[C@@H](O)C1)c1cc2cc(Cl)ccc2[nH]1 | -16.1% (inactive)
C=CC(=O)OCCCCCCCCCC | 15.7% (inactive)
CCOc1cc(OCC)c(C(C)=O)cc1OCC | 2.84% (inactive)
COc1ccc(/C=C/c2cc(OC)cc(=O)o2)cc1 | 11.9% (inactive)

Structure (SMILES) | activity change, negative = cytotoxicity
O=C(O)c1ccccc1[N+](=O)[O-] | -11.9% (inactive)
CCCCCCCCNC | 16.3% (inactive)
C[Si](C)(C)O[Si](C)(C)O[Si](C)(C)C | 0.0028% (inactive)
CC(C)CCCCCCCOC(=O)c1ccc(C(=O)OCCCCCCCC(C)C)c(C(=O)OCCCCCCCC(C)C)c1 | 16.5% (inactive)
Nc1ccc(-c2ccc(F)cc2)cc1 | 5.73% (inactive)
Nc1ccc(C(=O)Oc2ccccc2)c(O)c1 | 12.6% (inactive)
O=C(O)c1cc(C(=O)O)cc([N+](=O)[O-])c1 | 8.02% (inactive)
CC(C)C/C=C(\C=O)c1ccccc1 | 0.145% (inactive)
O=P(c1ccccc1)(c1ccccc1)c1ccccc1 | -2.94% (inactive)
COc1cc(C)c(Cc2cnc(N)nc2N)cc1OC | -1.64% (inactive)
O=C(O)c1ccc(O)c(O)c1 | -6.96% (inactive)
O=[N+]([O-])c1ccc(Cl)cc1Cl | -7.89% (inactive)
O=C(O)c1ccccc1-n1cc(C(=O)O)c(=O)c2cc(Nc3c(F)cc(F)cc3Cl)c(Cl)cc21 | 0.864% (inactive)
Cc1c(Cl)cccc1[N+](=O)[O-] | 3.98% (inactive)
CC(=O)c1ccc(Cl)c(Cl)c1Cl | -0.506% (inactive)
C/C(=C\C(C)CC(C)CC(C)C)C1CC(=O)OC1=O (stereo not given) | 2.9% (inactive)
CCN(CC)CC(=O)OCC(=O)[C@@]1(O)CC[C@H]2[C@@H]3CCC4=CC(=O)CC[C@]4(C)[C@H]3[C@@H](O)C[C@@]21C | 8.08% (inactive)

Test: qHTS assay to identify small molecule antagonists of the vitamin D receptor (VDR) signaling pathway - cell viability counter screen (AID 743225); also: nearly all actives have a fitted effect of over 50% in size
Settings: VDR-bla HEK293T viability, CellTiter-Glo luminescence, 16 h; series mostly up to 61 µM; viability change, negative = cytotoxic: at the top concentration
Outline: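 Same-well multiplex: following 16 h treatment of HEK 293T cells carrying a UAS-driven beta-lactamase reporter with compound and agonist (3 nM final), and a 2 h FRET substrate step, CellTiter-Glo was added and luminescence read after 30 min.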

Structure (SMILES) | viability change, negative = cytotoxic
COc1ccc(/C=C/S(=O)(=O)NC(=O)c2ccc(C)cc2Cl)cc1 | 1.47% (inactive)
O=C(Cl)c1cc(Cl)cc(Cl)c1 | 6.92% [at 78.8 µM] (inactive)
O=C(NC1CCN(CCc2c[nH]c3ccccc23)CC1)c1ccccc1 | -13.8% (inactive)
Cc1ccccc1CCO | 9.12% (inactive)
Cc1c(N=C=O)cccc1N=C=O | -4.1% [at 78.8 µM] (inactive)
CC(C)Cc1nccs1 | 11.4% [at 78.8 µM] (inactive)
O=C1CCCN1CCO | -9.62% (inactive)
CC/C=C\CCO | 2.01% (inactive)
S=c1[nH][nH]c(=S)s1 | -17% (inactive)
CC(C)CCCCCOC(=O)CS | 0.212% (inactive)
CC(=O)CC/C=C(\C)CC/C=C(\C)CC/C=C(\C)CCC=C(C)C | 3.97% (inactive)
CCCCCCC/C=C/C=O | -2.9% (inactive)
CCOCCn1c(N2CCCN(C)CC2)nc2ccccc21 | 7.85% (inactive)
CC(C)C[C@H](NC(=O)[C@H](Cc1ccccc1)NC(=O)c1cnccn1)B(O)O | -16.6% (inactive)
O=C(N[C@@H](Cc1ccccc1)[C@@H](O)C(=O)N1C[C@@H](O)[C@@H](O)C1)c1cc2cc(Cl)ccc2[nH]1 | 8.21% (inactive)
C=CC(=O)OCCCCCCCCCC | 6.42% (inactive)
CCOc1cc(OCC)c(C(C)=O)cc1OCC | -0.227% (inactive)

Structure (SMILES) | viability change, negative = cytotoxic
COc1ccc(/C=C/c2cc(OC)cc(=O)o2)cc1 | 1.76% (inactive)
O=C(O)c1ccccc1[N+](=O)[O-] | 0% (inactive)
C[Si](C)(C)O[Si](C)(C)O[Si](C)(C)C | 22.6% (inactive)
CC(C)CCCCCCCOC(=O)c1ccc(C(=O)OCCCCCCCC(C)C)c(C(=O)OCCCCCCCC(C)C)c1 | 4.83% (inactive)
Nc1ccc(-c2ccc(F)cc2)cc1 | -1.87% (inactive)
Nc1ccc(C(=O)Oc2ccccc2)c(O)c1 | 0.621% (inactive)
O=C(O)c1cc(C(=O)O)cc([N+](=O)[O-])c1 | -9.15% (inactive)
O=P(c1ccccc1)(c1ccccc1)c1ccccc1 | -0.114% (inactive)
COc1cc(C)c(Cc2cnc(N)nc2N)cc1OC | 5.24% (inactive)
C=C[Si]1(C)O[Si](C)(C=C)O[Si](C)(C=C)O[Si](C)(C=C)O1 (stereo not given) | 2.72% (inactive)
O=C(O)c1ccc(O)c(O)c1 | -0.29% (inactive)
O=[N+]([O-])c1ccc(Cl)cc1Cl | 5.95% (inactive)
Cc1c(Cl)cccc1[N+](=O)[O-] | 13.1% (inactive)
CC(=O)c1ccc(Cl)c(Cl)c1Cl | -0.0138% (inactive)
Nc1ccc(F)cc1F | 9.19% [at 78.8 µM] (inactive)
C/C(=C\C(C)CC(C)CC(C)C)C1CC(=O)OC1=O (stereo not given) | 5.05% (inactive)
CCN(CC)CC(=O)OCC(=O)[C@@]1(O)CC[C@H]2[C@@H]3CCC4=CC(=O)CC[C@]4(C)[C@H]3[C@@H](O)C[C@@]21C | -22.9% (inactive)

Test: qHTS assay to identify small molecule agonists of the NFkB signaling pathway (AID 1159509; active = well fitted curve in the direction sought with a large enough effect in the signal ratio in the repeat runs, not every such curve was filed as active; the % refers to the signal ratio)
Settings: NFkB-bla ME-180 cells, beta-lactamase FRET ratio, 5 h; series mostly up to 61 µM; activation: at the top concentration
Outline: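 ME-180 NFkB-bla, 2,000 cells/well, overnight plating; cpd pinned in DMSO, 5 h 37 C; B/G FRET substrate 1.5 h RT; ex 405, em 460/530 nm.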

Structure (SMILES) | activation
COc1ccc(/C=C/S(=O)(=O)NC(=O)c2ccc(C)cc2Cl)cc1 | 0.707% (inactive)
O=C(Cl)c1cc(Cl)cc(Cl)c1 | 0.575% [at 78.8 µM] (inactive)
O=C(NC1CCN(CCc2c[nH]c3ccccc23)CC1)c1ccccc1 | 0.0022% (inactive)
Cc1ccccc1CCO | 1.21% (inactive)
Cc1c(N=C=O)cccc1N=C=O | -0.243% [at 78.8 µM] (inactive)
CC(C)Cc1nccs1 | -0.112% [at 78.8 µM] (inactive)
O=C1CCCN1CCO | -0.452% (inactive)
S=c1[nH][nH]c(=S)s1 | -0.543% (inactive)
CC(C)CCCCCOC(=O)CS | 0.27% (inactive)
CC(=O)CC/C=C(\C)CC/C=C(\C)CC/C=C(\C)CCC=C(C)C | 1.49% (inactive)
CCCCCCC/C=C/C=O | -0.956% (inactive)
CCOCCn1c(N2CCCN(C)CC2)nc2ccccc21 | -0.03% (inactive)
CC(C)C[C@H](NC(=O)[C@H](Cc1ccccc1)NC(=O)c1cnccn1)B(O)O | -0.169% (inactive)
O=C(N[C@@H](Cc1ccccc1)[C@@H](O)C(=O)N1C[C@@H](O)[C@@H](O)C1)c1cc2cc(Cl)ccc2[nH]1 | -0.384% (inactive)
C=CC(=O)OCCCCCCCCCC | 0.576% (inactive)
CCOc1cc(OCC)c(C(C)=O)cc1OCC | -0.0615% (inactive)
COc1ccc(/C=C/c2cc(OC)cc(=O)o2)cc1 | 0.0394% (inactive)
O=C(O)c1ccccc1[N+](=O)[O-] | -0.54% (inactive)
CCCCCCCCNC | 0.0442% (inactive)

Structure (SMILES) | activation
C[Si](C)(C)O[Si](C)(C)O[Si](C)(C)C | 0.341% (inactive)
CC(C)CCCCCCCOC(=O)c1ccc(C(=O)OCCCCCCCC(C)C)c(C(=O)OCCCCCCCC(C)C)c1 | 0.0189% (inactive)
Nc1ccc(-c2ccc(F)cc2)cc1 | -0.601% (inactive)
Nc1ccc(C(=O)Oc2ccccc2)c(O)c1 | -0.392% (inactive)
O=C(O)c1cc(C(=O)O)cc([N+](=O)[O-])c1 | 0.0379% (inactive)
CC(C)C/C=C(\C=O)c1ccccc1 | -0.163% (inactive)
CC(C)(Cc1c[nH]c2ccccc12)NCC(O)COc1ccccc1C#N (stereo not given) | 0.592% (inactive)
O=P(c1ccccc1)(c1ccccc1)c1ccccc1 | -0.631% (inactive)
COc1cc(C)c(Cc2cnc(N)nc2N)cc1OC | 0.0534% (inactive)
C=C[Si]1(C)O[Si](C)(C=C)O[Si](C)(C=C)O[Si](C)(C=C)O1 (stereo not given) | -0.247% (inactive)
O=C(O)c1ccc(O)c(O)c1 | -0.711% (inactive)
O=[N+]([O-])c1ccc(Cl)cc1Cl | 0.58% (inactive)
O=C(O)c1ccccc1-n1cc(C(=O)O)c(=O)c2cc(Nc3c(F)cc(F)cc3Cl)c(Cl)cc21 | -0.192% (inactive)
Cc1c(Cl)cccc1[N+](=O)[O-] | 1.03% (inactive)
CC(=O)c1ccc(Cl)c(Cl)c1Cl | 0.767% (inactive)
Nc1ccc(F)cc1F | 0.0623% [at 78.8 µM] (inactive)
C/C(=C\C(C)CC(C)CC(C)C)C1CC(=O)OC1=O (stereo not given) | 1.79% (inactive)
CCN(CC)CC(=O)OCC(=O)[C@@]1(O)CC[C@H]2[C@@H]3CCC4=CC(=O)CC[C@]4(C)[C@H]3[C@@H](O)C[C@@]21C | -0.825% (inactive)
